# The supplement of paper PMC8728848
# Only a selection was taken, and the strongest signals are over-represented in it overall.
# Columns and labels:
# Test in all cases: glycan array binding signal (z-score within array); higher = stronger binding
# Conditions in all cases: glycan notation: IUPAC condensed, linker removed
# [1] = molecular target: Gal3S(b1-4)[Fuc(a1-3)]Glc6S
# Outline: (§1)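 Glycan array data were curated from 3228 arrays in the Consortium for Functional Glycomics database and kept only where the protein sequence was available. Glycan names were converted to IUPAC-condensed notation, and columns mapping to the same glycan were averaged. The binding signal is a within-array Z-score, averaged across arrays of the same protein sequence at different concentrations or buffers and across linkers. Negative Z-scores can be read as non-binding.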
# Gal4S(b1-4)GlcNAc = molecular target: Gal4S(b1-4)GlcNAc
# Outline: as §1
# [2] = molecular target: GalNAc(a1-3)GalNAc(b1-3)Gal(a1-4)Gal(b1-4)GlcNAc
# Outline: as §1
# [3] = molecular target: GalNAc(b1-3)Gal(a1-4)Gal(b1-4)GlcNAc(b1-3)Gal(b1-4)Glc
# Outline: as §1
# [4] = molecular target: GlcNAc(a1-4)Gal(b1-4)GalNAc
# Outline: as §1
# [5] = molecular target: GlcNAc(a1-4)Gal(b1-4)GlcNAc(b1-3)Gal(b1-4)Glc
# Outline: as §1
# [6] = molecular target: GlcNAc(b1-2)[GlcNAc(b1-4)]Man(a1-3)[GlcNAc(b1-2)Man(a1-6)]Man(b1-4)GlcNAc(b1-4)GlcNAc
# Outline: as §1
# [7] = molecular target: GlcNAc(b1-3)Gal(b1-4)GlcNAc(b1-2)[GlcNAc(b1-3)Gal(b1-4)GlcNAc(b1-6)]Man(a1-6)[GlcNAc(b1-3)Gal(b1-4)GlcNAc(b1-2)Man(a1-3)]Man(b1-4)GlcNAc(b1-4)GlcNAc
# Outline: as §1
# [8] = molecular target: GlcNAc(b1-4)Gal(b1-4)GlcNAc
# Outline: as §1
# Man(a1-3)[Man(a1-6)]Man = molecular target: Man(a1-3)[Man(a1-6)]Man
# Outline: as §1
# [9] = molecular target: Neu5Ac(a2-3)Gal(b1-3)GalNAc(b1-4)[Neu5Ac(a2-8)Neu5Ac(a2-3)]Gal(b1-4)Glc
# Outline: as §1
# [10] = molecular target: Neu5Ac(a2-3)Gal(b1-3)GlcNAc(b1-2)Man(a1-3)[Neu5Ac(a2-3)Gal(b1-3)GlcNAc(b1-2)Man(a1-6)]Man(b1-4)GlcNAc(b1-4)GlcNAc
# Outline: as §1
# [11] = molecular target: Neu5Ac(a2-3)Gal(b1-3)GlcNAc(b1-3)GalNAc
# Outline: as §1
# [12] = molecular target: Neu5Ac(a2-3)Gal(b1-3)[Fuc(a1-4)]GlcNAc
# Outline: as §1
# [13] = molecular target: Neu5Ac(a2-3)Gal(b1-3)[GlcNAc(b1-6)]GalNAc
# Outline: as §1
# [14] = molecular target: Neu5Ac(a2-3)Gal(b1-3)[Neu5Ac(a2-6)]GalNAc
# Outline: as §1
# [15] = molecular target: Neu5Ac(a2-3)Gal(b1-4)GlcNAc(b1-2)Man(a1-3)[Neu5Ac(a2-3)Gal(b1-4)GlcNAc(b1-2)Man(a1-6)]Man(b1-4)GlcNAc(b1-4)[Fuc(a1-6)]GlcNAc
# Outline: as §1
# [16] = molecular target: Neu5Ac(a2-3)Gal(b1-4)GlcNAc(b1-2)[Neu5Ac(a2-3)Gal(b1-4)GlcNAc(b1-6)]Man(a1-6)[Neu5Ac(a2-3)Gal(b1-4)GlcNAc(b1-2)Man(a1-3)][GlcNAc(b1-4)]Man(b1-4)GlcNAc(b1-4)GlcNAc
# Outline: as §1
# [17] = molecular target: Neu5Ac(a2-3)Gal(b1-4)GlcNAc(b1-3)Gal(b1-4)GlcNAc(b1-3)GalNAc
# Outline: as §1
# [18] = molecular target: Neu5Ac(a2-3)Gal(b1-4)[Fuc(a1-3)]GlcNAc(b1-2)Man
# Outline: as §1
# [19] = molecular target: Neu5Ac(a2-6)Gal(b1-4)GlcNAc(b1-2)Man(a1-3)[Man(a1-6)]Man(b1-4)GlcNAc(b1-4)GlcNAc
# Outline: as §1
# [20] = molecular target: Neu5Ac(a2-6)Gal(b1-4)GlcNAc(b1-2)Man(a1-6)[Man(a1-3)]Man(b1-4)GlcNAc(b1-4)GlcNAc
# Outline: as §1
# [21] = molecular target: Neu5Ac(a2-6)Gal(b1-4)GlcNAc(b1-6)[Gal(b1-3)]GalNAc
# Outline: as §1
# [22] = molecular target: Neu5Ac(a2-8)Neu5Ac(a2-3)Gal(b1-4)Glc
# Outline: as §1
# [23] = molecular target: Neu5Ac(a2-8)Neu5Ac(a2-8)Neu5Ac(a2-3)Gal(b1-4)Glc
# Outline: as §1
# Neu5Ac(b2-6)GalNAc = molecular target: Neu5Ac(b2-6)GalNAc
# Outline: as §1
# [24] = molecular target: Neu5Gc(a2-8)Neu5Gc(a2-6)Gal(b1-4)GlcNAc
# Outline: as §1
binder,measurement,setting,value
Pwp1 (Candida glabrata) (protein) MGSSHHHHHHSSGLVPRGSHMASANPISITNVCQFPDNWARTAGFQATTVRLGLTIASNTYKELLNYPGLFNFATQKATVTQPNFSISGFPFFTGLYGLTVWPINLLVELQGYFVPPESGNYTFTLQGSDDAAILFFANPSTFACGSQNDWPQPREADITVTDTLVPSRTLYLVKGVAYPIRIAYYNGSGDGKLNVSFKDPSGTTHTDWKGYVWQYSNTCSTCTYT,glycan array binding signal (z-score),[1],-0.627
same,glycan array binding signal (z-score),Gal4S(b1-4)GlcNAc,0.267
same,glycan array binding signal (z-score),[2],-0.037
same,glycan array binding signal (z-score),[3],1.77
same,glycan array binding signal (z-score),[4],-1.74
same,glycan array binding signal (z-score),[5],1.72
same,glycan array binding signal (z-score),[6],0.374
same,glycan array binding signal (z-score),[7],0.839
same,glycan array binding signal (z-score),[8],-2.23
same,glycan array binding signal (z-score),Man(a1-3)[Man(a1-6)]Man,-1.51
same,glycan array binding signal (z-score),[9],0.23
same,glycan array binding signal (z-score),[10],1.89
same,glycan array binding signal (z-score),[11],0.585
same,glycan array binding signal (z-score),[12],-1.74
same,glycan array binding signal (z-score),[13],3.78
same,glycan array binding signal (z-score),[14],0.612
same,glycan array binding signal (z-score),[15],0.747
same,glycan array binding signal (z-score),[16],2.29
same,glycan array binding signal (z-score),[17],0.411
same,glycan array binding signal (z-score),[18],-1.41
same,glycan array binding signal (z-score),[19],-0.785
same,glycan array binding signal (z-score),[20],0.335
same,glycan array binding signal (z-score),[21],-1.62
same,glycan array binding signal (z-score),[22],0.642
same,glycan array binding signal (z-score),[23],-0.355
same,glycan array binding signal (z-score),Neu5Ac(b2-6)GalNAc,1.13
same,glycan array binding signal (z-score),[24],1.17
